Measured values published in PubChem BioAssay.
Active and inactive are the calls of the source.

Experiments:
Albumin (Bos taurus) = Albumin (Bos taurus) (UniProt P02769); assay: compounds binding labelled BSA control protein – biochemical, small-molecule microarray, Alexa647 label, 635/667 nm fluorescence, artefact control for SMM control protein annotation, profiling panel (AID 1118); conditions: BSA-A647 binding, fluorescence 635 nm, higher = more signal;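 further: score merges 667 nm emission intensity and signal-to-noise per printed compound spot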
[1] = probe aXIP binding to arrayed compounds – biochemical, NeuroSMM set, 635/667 nm fluorescence, primary screen (AID 1119); conditions: small-molecule microarray, higher = more signal, called active from +8 up or from −8 down;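 further: probe is the protein aXip251-270 applied at 1 µg/mL to compound-printed slides; binding of probe to printed compounds measured as 667 nm fluorescence plus signal to noise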
[2] = probe aNOTCH3 binding on compound microarray – biochemical, small-molecule microarray, 635/667 nm fluorescence, primary screen (AID 1120); conditions: higher = more signal;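 further: probe is a biotin-tagged antibody raised against NOTCH3 rather than NOTCH3 protein; score merges spot fluorescence near 667 nm with spot signal to noise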
[3] = probe aNOTCH2 binding on compound microarray – biochemical, small-molecule microarray, 635/667 nm fluorescence, primary screen (AID 1121); conditions: higher = more signal;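 further: score merges feature fluorescence read at 667 nm with its signal to noise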
[4] = target: Carbonic anhydrase 2 (Homo sapiens) (UniProt P00918); assay: compounds binding carbonic anhydrase 2 – biochemical, small-molecule microarray, Alexa647-labelled CAII, profiling panel (AID 1122); conditions: CAII-A647 binding fluorescence, higher = more signal
[5] = COS7 lysate on small-molecule microarray, probe aHis, 635 nm (AID 1123); conditions: COS7 cell lysate, fluorescence, higher = more signal;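 further: z-score combines 667nm fluorescence intensity with signal-to-noise per printed compound spot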
[6] = probe aLAP1 signal on lysate-treated microarray – cell lysate, small-molecule microarray, COS7 lysate, primary screen (AID 1124); conditions: probe aLAP1, fluorescence, higher = more signal;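 further: lysate comes from COS7 cells expressing LAP1 and is applied at 0.3 µg/mL; score merges spot fluorescence near 667 nm with signal-to-noise over triplicate slides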
Sam68 (KHDRBS1) = assay: compounds binding KHDRBS1 protein – biochemical, small-molecule microarray, 635 nm fluorescence, primary screen (AID 1125); conditions: higher = more signal;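 further: score merges 667 nm channel intensity with signal to noise over triplicate slides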
[7] = system: Chordin-like protein 2 (CHRDL2); assay: compounds binding chordin-like 2 – biochemical, small-molecule microarray, 635 nm fluorescence, primary screen (AID 1126); conditions: fluorescence 635 nm, higher = more signal;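 further: printed compound slides probed with Chrdl2 protein at 4 µg/mL for 1 h at 4 C; score merges 667 nm emission intensity with signal to noise over three replicate slides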
[8] = target: Concanavalin-A (Canavalia ensiformis) (UniProt P02866); assay: compounds binding concanavalin A lectin – biochemical, small-molecule microarray, Alexa647 label, 635 nm, artefact control for SMM control protein annotation, primary screen (AID 1127); conditions: ConA-A647 binding fluorescence, higher = more signal;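 further: z combines 667 nm emission intensity with signal-to-noise across three replicate slides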
[9] = compounds binding Alexa647 anti-His antibody – biochemical, small-molecule microarray, 635 nm fluorescence, artefact control for SMM control protein annotation, primary screen (AID 1128); conditions: higher = more signal;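 further: score merges feature fluorescence with signal-to-noise for each printed compound spot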
[10] = system: Human papillomavirus type 1a E7 protein (residues 1-88); assay: HPV1a E7 small-molecule binders, primary screen, biochemical, small-molecule microarray, residues 1-88, 635 nm (AID 1129); conditions: small-molecule microarray binding, fluorescence 635 nm; higher = more signal
[11] = target: Focal adhesion kinase 1 (Homo sapiens) (UniProt Q05397); assay: PTK2 protein binding on printed compound slides – biochemical, small-molecule microarray, 635/667 nm fluorescence, BSA, DTT, primary screen (AID 1130); conditions: 635 nm fluorescence, higher = more signal;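 further: composite of spot emission at 667 nm and signal to noise over triplicate slides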
[12] = system: Fibrinogen (Alexa647-labelled); assay: Alexa647-fibrinogen binding to printed small molecules – biochemical, small-molecule microarray, 635/667 nm fluorescence, artefact control for SMM control-protein annotation, profiling panel (AID 1131); conditions: fibrinogen-A647 binding fluorescence, higher = more signal;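 further: z-score merges 667 nm fluorescence with per-spot signal-to-noise over triplicate slides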
[13] = target: Follistatin (Homo sapiens) (UniProt P19883); assay: FST protein binding to printed compounds – biochemical, small-molecule microarray, 635/667 nm fluorescence, primary screen (AID 1132); conditions: 635 nm fluorescence, higher = more signal
[14] = target: Fibroblast growth factor 2 (Homo sapiens) (UniProt P09038); assay: basic fibroblast growth factor binding to printed compounds – biochemical, small-molecule microarray, 635/667 nm fluorescence, primary screen (AID 1133); conditions: FGF2, fluorescence 635/667, higher = more signal
[15] = JC-1 mitochondrial potential readout, lung cancer cells – cell-based, A549, JC-1 fluorescence, basal, 24 h, 100 nL, profiling panel (AID 1138); conditions: higher = more signal;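 further: A549 lung adenocarcinoma cells under basal conditions with no added stimulus; test concentration not given here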
Lefty1 = Lefty1 protein binding to printed compounds – biochemical, small-molecule microarray, 635/667 nm fluorescence, primary screen (AID 1139); conditions: fluorescence 635/667, higher = more signal
[16] = system: wheat germ agglutinin (Triticum aestivum), Alexa647-labelled; assay: Alexa647-WGA lectin binding to printed small molecules – biochemical, small-molecule microarray, 635/667 nm fluorescence, artefact control for SMM control-protein annotation, profiling panel (AID 1140); conditions: WGA-A647 binding, 635 nm fluorescence, higher = more signal;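 further: score merges 667 nm feature emission with signal to noise over triplicate slides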
[17] = target: Luciferin 4-monooxygenase (Photinus pyralis) (UniProt P08659); assay: inhibition of purified Photinus pyralis luciferase – biochemical, luminescence, purified enzyme, 2006 set, primary screen (AID 1141); conditions: purified firefly luciferase, SteadyGlo luminescence, 30 min; higher = more signal, called active from +8 up or from −8 down;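 further: cell-free assay with purified firefly luciferase at 100 ng per well in PBS; test concentration not given here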
Sequence of Luciferin 4-monooxygenase (Photinus pyralis) (P08659 whole entry, looked up): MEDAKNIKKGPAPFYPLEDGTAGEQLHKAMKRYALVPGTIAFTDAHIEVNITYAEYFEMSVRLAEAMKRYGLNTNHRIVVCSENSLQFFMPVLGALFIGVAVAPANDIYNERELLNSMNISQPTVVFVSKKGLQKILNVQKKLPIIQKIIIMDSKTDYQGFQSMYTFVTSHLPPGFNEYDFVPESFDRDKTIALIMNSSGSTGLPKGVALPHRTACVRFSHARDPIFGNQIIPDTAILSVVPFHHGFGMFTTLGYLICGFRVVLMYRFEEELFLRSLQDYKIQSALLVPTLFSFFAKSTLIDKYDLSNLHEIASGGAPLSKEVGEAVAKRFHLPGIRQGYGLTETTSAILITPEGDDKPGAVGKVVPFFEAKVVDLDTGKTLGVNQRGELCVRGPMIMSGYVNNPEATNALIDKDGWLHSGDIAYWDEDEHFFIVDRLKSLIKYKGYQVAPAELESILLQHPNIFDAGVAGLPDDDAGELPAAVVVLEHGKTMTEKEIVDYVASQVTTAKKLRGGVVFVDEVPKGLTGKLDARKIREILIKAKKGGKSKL

Sequence of Focal adhesion kinase 1 (Homo sapiens) (Q05397 whole entry, looked up): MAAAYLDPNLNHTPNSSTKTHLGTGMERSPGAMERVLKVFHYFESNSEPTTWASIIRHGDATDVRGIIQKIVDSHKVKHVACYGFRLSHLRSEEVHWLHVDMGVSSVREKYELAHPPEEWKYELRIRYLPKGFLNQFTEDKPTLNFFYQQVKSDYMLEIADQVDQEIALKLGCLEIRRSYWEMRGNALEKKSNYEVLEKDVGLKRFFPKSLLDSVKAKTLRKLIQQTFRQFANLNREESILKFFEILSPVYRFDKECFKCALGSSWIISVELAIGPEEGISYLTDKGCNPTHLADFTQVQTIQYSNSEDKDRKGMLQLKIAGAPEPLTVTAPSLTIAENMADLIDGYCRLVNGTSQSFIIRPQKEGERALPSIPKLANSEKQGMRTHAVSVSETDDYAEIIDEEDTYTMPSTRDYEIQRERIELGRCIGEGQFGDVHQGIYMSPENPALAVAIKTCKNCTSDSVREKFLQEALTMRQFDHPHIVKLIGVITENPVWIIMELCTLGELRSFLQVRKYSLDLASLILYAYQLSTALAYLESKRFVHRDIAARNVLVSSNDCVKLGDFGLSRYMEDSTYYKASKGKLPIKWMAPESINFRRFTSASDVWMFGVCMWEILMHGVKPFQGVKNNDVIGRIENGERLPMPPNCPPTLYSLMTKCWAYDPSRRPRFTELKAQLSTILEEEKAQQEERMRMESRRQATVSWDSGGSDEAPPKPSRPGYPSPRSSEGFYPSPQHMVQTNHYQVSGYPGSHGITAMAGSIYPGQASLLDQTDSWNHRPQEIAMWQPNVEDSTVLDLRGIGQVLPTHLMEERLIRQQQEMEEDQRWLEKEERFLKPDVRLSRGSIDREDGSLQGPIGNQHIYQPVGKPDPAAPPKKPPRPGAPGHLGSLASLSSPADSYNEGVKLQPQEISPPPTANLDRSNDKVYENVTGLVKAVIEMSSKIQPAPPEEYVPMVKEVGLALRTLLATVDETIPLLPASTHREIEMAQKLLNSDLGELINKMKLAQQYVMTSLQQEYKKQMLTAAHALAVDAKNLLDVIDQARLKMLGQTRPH
Sequence of Follistatin (Homo sapiens) (P19883 whole entry, looked up): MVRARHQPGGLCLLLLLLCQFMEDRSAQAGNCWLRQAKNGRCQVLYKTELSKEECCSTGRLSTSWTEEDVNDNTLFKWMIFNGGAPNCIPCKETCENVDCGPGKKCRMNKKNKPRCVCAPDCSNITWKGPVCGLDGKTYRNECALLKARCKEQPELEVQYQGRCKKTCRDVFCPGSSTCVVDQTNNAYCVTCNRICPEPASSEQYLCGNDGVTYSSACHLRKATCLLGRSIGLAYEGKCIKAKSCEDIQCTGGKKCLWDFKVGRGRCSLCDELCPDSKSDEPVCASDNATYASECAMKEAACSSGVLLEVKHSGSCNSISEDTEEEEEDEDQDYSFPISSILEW
Sequence of Fibroblast growth factor 2 (Homo sapiens) (P09038 whole entry, looked up): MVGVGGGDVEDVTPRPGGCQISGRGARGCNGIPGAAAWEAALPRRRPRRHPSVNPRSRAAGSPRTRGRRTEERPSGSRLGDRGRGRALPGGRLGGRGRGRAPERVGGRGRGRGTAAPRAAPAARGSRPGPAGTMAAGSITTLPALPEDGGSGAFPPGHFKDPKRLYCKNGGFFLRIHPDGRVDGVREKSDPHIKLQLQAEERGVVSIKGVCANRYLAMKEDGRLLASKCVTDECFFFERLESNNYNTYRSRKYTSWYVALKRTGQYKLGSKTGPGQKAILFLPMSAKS
Sequence of Albumin (Bos taurus) (P02769 whole entry, looked up): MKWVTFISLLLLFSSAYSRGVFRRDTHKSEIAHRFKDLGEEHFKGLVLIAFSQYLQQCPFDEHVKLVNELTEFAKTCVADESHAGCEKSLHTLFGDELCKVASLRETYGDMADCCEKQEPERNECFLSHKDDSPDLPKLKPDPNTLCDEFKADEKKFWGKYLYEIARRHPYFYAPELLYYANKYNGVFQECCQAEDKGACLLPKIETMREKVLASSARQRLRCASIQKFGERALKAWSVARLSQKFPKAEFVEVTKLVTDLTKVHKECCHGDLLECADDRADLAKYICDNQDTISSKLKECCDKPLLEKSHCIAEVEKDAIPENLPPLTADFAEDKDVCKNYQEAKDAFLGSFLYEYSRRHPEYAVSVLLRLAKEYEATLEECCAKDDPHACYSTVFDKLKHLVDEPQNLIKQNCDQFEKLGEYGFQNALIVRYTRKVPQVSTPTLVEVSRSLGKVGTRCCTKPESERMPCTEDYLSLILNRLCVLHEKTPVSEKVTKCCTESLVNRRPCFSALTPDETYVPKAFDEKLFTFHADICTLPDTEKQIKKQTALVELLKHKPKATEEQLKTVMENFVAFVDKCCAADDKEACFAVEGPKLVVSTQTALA
Sequence of Concanavalin-A (Canavalia ensiformis) (P02866 whole entry, looked up): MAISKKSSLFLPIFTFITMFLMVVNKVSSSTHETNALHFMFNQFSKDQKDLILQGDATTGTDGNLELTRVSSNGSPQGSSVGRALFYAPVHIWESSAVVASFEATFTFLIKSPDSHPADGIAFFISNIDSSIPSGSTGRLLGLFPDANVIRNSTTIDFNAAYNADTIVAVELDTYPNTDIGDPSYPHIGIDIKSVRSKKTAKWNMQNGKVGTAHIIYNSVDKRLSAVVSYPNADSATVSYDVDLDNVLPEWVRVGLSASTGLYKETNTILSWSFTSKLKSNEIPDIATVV

| SMILES | composite z-score (Albumin (Bos taurus)) | composite Z-score [1] | composite z-score [2] | composite z-score [3] | composite z-score [4] | composite z-score [5] | composite z-score [6] | composite z-score (Sam68 (KHDRBS1)) | composite z-score [7] | composite z-score [8] | composite z-score [9] | composite z-score [10] | composite z-score [11] | composite z-score [12] | composite z-score [13] | composite z-score [14] | z-score [15] | composite z-score (Lefty1) | composite z-score [16] | z-score [17] |
| --- | --- | --- | --- | --- | --- | --- | --- | --- | --- | --- | --- | --- | --- | --- | --- | --- | --- | --- | --- | --- |
| C=CC[C@@]1(C(=O)NCCN2CCOCC2)N=C(c2ccc(OCCCO)cc2)O[C@@H]1c1ccccc1CN=[N+]=[N-] | 0.831 | -0.0095 (inactive) | -0.434 | -0.397 | 0.556 | 2.9 | 0.895 | 1.2 | 0.055 | 0.85 | 2.83 | 1.23 | 0.269 | 0.216 | 0.898 | -0.224 | 0.127 | -0.0903 | 1 | -3.74 (inactive) |
| CN(C)CCCCNC(=O)[C@@H]1C[C@@H]2C(=O)N[C@@H](CCCCN)C(=O)N2[C@@H]1c1cccc(OCCO)c1 | -0.564 | 0.703 (inactive) | -0.0918 | 0.0072 | 0.42 | 2.85 | 0.429 | -0.266 | -0.0061 | 0.344 | 0.117 | -0.229 | -0.815 | -0.581 | -0.029 | 0.554 | -0.872 | -0.382 | -0.13 | 0.654 (inactive) |
| C=C(CCCC)/C(=C/C[C@H](OC(C)=O)c1ccc(CO)o1)c1cc(C(=O)OC)ccc1OC | 0.588 | 0.297 (inactive) | 0.133 | -0.149 | 0.694 | 0.699 | 0.53 | 1.17 | 0.323 | 0.902 | 0.683 | 0.596 | 0.0945 | 0.579 | 1.29 | 0.708 | -0.925 | 1.42 | 0.789 | -1.45 (inactive) |
| COc1ccccc1CN1C(=O)c2ccccc2[C@](Cc2ccccc2I)(C(=O)NCc2ccccc2)[C@@H]1c1ccc(CO)cc1 | 0.717 | 0.265 (inactive) | -0.0682 | -0.0211 | 0.345 | 1.77 | 0.729 | 0.505 | -0.748 | -0.0126 | -0.0448 | 0.406 | -0.2 | 0.414 | -0.526 | -0.243 | 0.109 | -0.88 | 0.687 | 0.0375 (inactive) |
| COc1ccc(C(=O)Nc2cccc(CN3C(=O)[C@@]4(O[C@@H](CC(=O)N5Cc6ccccc6C[C@H]5CO)[C@H]([Si](C)(C)c5ccc(OC)cc5)[C@H]4C)c4ccccc43)c2)cc1 | -1.04 | 0.008 (inactive) | 0.127 | -0.14 | 0.576 | 1.15 | -0.0148 | 1.04 | 1.38 | 1.08 | 1.37 | 0.86 | 0.469 | 0.622 | 1.13 | 1.25 | 0.68 | 1.57 | 0.29 | -1.52 (inactive) |
| CCOC(=O)C1=C[C@@H](C(C)(C)C)N(S(=O)(=O)c2ccc(C)cc2)[C@H]1c1ccc(Cl)c(Cl)c1 | 0.867 | -0.179 (inactive) | 0.163 | 0.0601 | 0.497 | 1.79 | 1.03 | 1.3 | 0.185 | 1.16 | 0.978 | 1.21 | 0.606 | 0.968 | 0.654 | 0.202 | 3.07 | 0.495 | 0.945 | 1.34 (inactive) |
| COC(=O)c1c(CC[C@@H](CO)NC(=O)Nc2ncn[nH]2)oc(C(=O)Cc2ccccc2)c1C(=O)OC | -0.145 | 1 (inactive) | 0.158 | -0.12 | 0.768 | 3.22 | 0.705 | 0.885 | 1.08 | 1.16 | 0.936 | 0.466 | 0.108 | 0.915 | 1.08 | 1.58 | -0.491 | 0.895 | 0.467 | 1.03 (inactive) |
| COc1ccc([Si](C)(C)[C@H]2[C@H](CC(=O)N3CCC[C@H]3CO)O[C@@]3(C(=O)N(Cc4cccc(N5CCC5=O)c4)c4ccccc43)[C@@H]2C)cc1 | -0.654 | -0.804 (inactive) | 0.229 | -0.0392 | 0.395 | 0.789 | -0.0115 | 1.31 | 0.95 | 0.759 | 0.744 | 1.24 | 0.474 | 0.734 | 1.36 | 1.55 | 1.4 | 1.38 | 0.532 | -0.493 (inactive) |
| CCCC[C@@H]1C[C@H]1[C@@H](NC(=O)c1ccco1)c1ccccc1 | 0.277 | -0.264 (inactive) | -0.25 | -0.193 | -0.504 | -0.185 | -0.697 | -0.555 | -1.41 | -0.945 | -0.172 | -1 | -0.107 | -1.82 | -1.64 | -2.17 | 0.542 | -1.06 | -0.0439 | 0.771 (inactive) |
| CO[C@H]1O[C@H](CO)[C@@H](OC(=O)Nc2ccc(C(F)(F)F)cc2)[C@H](OC(=O)Nc2ccccc2)[C@@H]1OC(=O)Nc1ccccc1 | 0.533 | 0.291 (inactive) | 0.217 | 0.0405 | 0.527 | 2.31 | -0.0098 | 1.29 | -0.28 | 1.16 | 0.817 | 1.18 | 0.132 | 0.944 | 1.21 | 0.21 | -0.191 | 0.41 | 0.58 | -0.72 (inactive) |
| CCCNC(=O)[C@@]1(c2ccc([N+](=O)[O-])cc2)CC(=O)N(CC23CC4CC(CC(C4)C2)C3)[C@@H]1c1ccc(CO)cc1I | 0.41 | 0.609 (inactive) | 0.216 | 0.126 | 0.118 | 1.33 | 0.137 | 0.974 | -0.366 | 0.519 | 1.02 | 1.08 | 1.19 | -0.0329 | 0.541 | 0.753 | 1.04 | -0.462 | 0.519 | -0.1 (inactive) |
